# Test results as given in paper PMC7819943, “Rice protein-binding microarrays: a tool to detect cis-acting elements near promoter regions in rice”.
# The full ranking holds about 39,000 sequences; the median of “fluorescence intensity (a.u.)” is about 4,300, and the highest 2% start at about 39,000. What follows is part of a selection rich in the highest values, with near analogues and random picks from the rest.
# Molecular target: T1, OsSMF1 (Oryza sativa, UniProt Q6ZLB0 1-436)
# T1 sequence: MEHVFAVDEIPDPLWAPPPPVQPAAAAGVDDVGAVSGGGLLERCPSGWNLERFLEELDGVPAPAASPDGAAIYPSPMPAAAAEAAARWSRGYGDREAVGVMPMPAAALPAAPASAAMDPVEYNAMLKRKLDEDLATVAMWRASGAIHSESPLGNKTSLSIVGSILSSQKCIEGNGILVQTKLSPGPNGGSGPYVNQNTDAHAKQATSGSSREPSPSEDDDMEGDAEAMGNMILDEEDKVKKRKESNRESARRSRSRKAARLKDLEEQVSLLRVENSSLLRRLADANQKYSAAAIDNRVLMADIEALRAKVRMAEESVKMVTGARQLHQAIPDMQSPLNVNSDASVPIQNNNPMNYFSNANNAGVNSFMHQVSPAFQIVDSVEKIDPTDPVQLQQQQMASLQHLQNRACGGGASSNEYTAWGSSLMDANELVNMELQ
# Experiment: protein-binding microarray (RPBM); PBS, 2% BSA, 51.3 ng/ul salmon testes DNA, 50 uM zinc acetate, 200 nM TF, 25 C, 1 h; high values mean tight binding
# Conditions: protein: recombinant; tags: N-terminal polyhistidine and DsRed monomer fusion (pET32a); chain copies: 2; label: CyDye5-dUTP incorporated in the synthesized complementary strand; 3' TTTTT single-stranded linker to array surface; dsDNA, one strand shown
# Outline: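 Binding signal is defined as the fluorescence intensity of each feature in arbitrary units, read on an Axon 4000B scanner. Transcription factors with N-terminal polyhistidine and DsRed fusions came from E. coli BL21-CodonPlus and were purified on Ni–NTA. They were incubated at 200 nM for 1 h at 25 °C on a custom Agilent array that had been made double-stranded with Cy5-dUTP, with 50 µM zinc acetate present, and the array was washed.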
row,Sequence,binding signal
1,AAGCTTTGCATTTGGGCGCTGGGCATGTCAGCGTCCGGTTCGGAGTCACCTAGTGCAG,4440 fluorescence intensity (a.u.)
2,ACCTTCAAATGCAATTTTACAATGGATTTACCTCAAGCTACGGAGTCACCTAGTGCAG,19200 fluorescence intensity (a.u.)
3,TCAATCATGAGGACATGGTAATATATTGCTTGTGTTGCTTCGGAGTCACCTAGTGCAG,3550 fluorescence intensity (a.u.)
4,AAATTTTAATACGTGTAGCATTGCTCCCGGTAATGTATTTCGGAGTCACCTAGTGCAG,3700 fluorescence intensity (a.u.)
5,TGCGCCGTCTGCGTCAGCGTGCCTCGTCGCAGTCGCAGGCCGGAGTCACCTAGTGCAG,6400 fluorescence intensity (a.u.)
6,ATCAACGTATCTAAACCGGATGGAAACACGTATCTAAACACGGAGTCACCTAGTGCAG,6180 fluorescence intensity (a.u.)
7,AAGTAGGCGTAGTTAAATCAAATGAGTGCTGTGCTGTCCACGGAGTCACCTAGTGCAG,3400 fluorescence intensity (a.u.)
8,TATAATGTTTGGGTGCGTTTAATTCTATTTGAATTACACTCGGAGTCACCTAGTGCAG,48000 fluorescence intensity (a.u.)
9,TAAACTTCGGTGGCATGTCATCATCTTCAAACTCATCTTTCGGAGTCACCTAGTGCAG,4670 fluorescence intensity (a.u.)
10,AACAATAACAAGATTAAAATAAACTTCACACGTTGTAATGCGGAGTCACCTAGTGCAG,3160 fluorescence intensity (a.u.)
11,GTCCAATTTAATGCTGACGTTGCTGATGGAATGCCGTGGACGGAGTCACCTAGTGCAG,10500 fluorescence intensity (a.u.)
12,CCTTAGGCTACGTTGGCTTTTGCATTTTGGCGTGGATTTTCGGAGTCACCTAGTGCAG,14400 fluorescence intensity (a.u.)
13,GGCAACAACGGCCTCCACCGCCATCACTCCGGCACCCTCACGGAGTCACCTAGTGCAG,52200 fluorescence intensity (a.u.)
14,AGTAACCGACTCCTTTCCAACGTGTTCCCCACGAAGCCGGCGGAGTCACCTAGTGCAG,4560 fluorescence intensity (a.u.)
15,CAAACAAGCCACGTAGATGCCACGTCATCCAAAACCGCCTCGGAGTCACCTAGTGCAG,29600 fluorescence intensity (a.u.)
16,TCCAGATCTTGGCGCCGCCGGATCCCGTCAGTCTCCACAACGGAGTCACCTAGTGCAG,48300 fluorescence intensity (a.u.)
17,ATATGAGATATTTCATATGCTGTTTATTGCTGCTGCCAGACGGAGTCACCTAGTGCAG,6080 fluorescence intensity (a.u.)
18,CCGCCGCAGCCGCAGCCGGCCAAGCTGGGCGTCGGCGACACGGAGTCACCTAGTGCAG,39700 fluorescence intensity (a.u.)
19,CACCCACGAGCACACCCGTACCAGGGGACGAGGAGGTGGACGGAGTCACCTAGTGCAG,38300 fluorescence intensity (a.u.)
20,TATAGTTGTGTACTAGTGTCACTCACGCCACCCGTCTCATCGGAGTCACCTAGTGCAG,3670 fluorescence intensity (a.u.)
21,GCTATAATATATTGCAGCAGCAGCAGCAGTGGTGGTGGTGCGGAGTCACCTAGTGCAG,3360 fluorescence intensity (a.u.)
22,AGTGGTGGAGAAGGAGAGGAGAGGCAGAGAGAATGAGGAGCGGAGTCACCTAGTGCAG,3240 fluorescence intensity (a.u.)

row,Sequence,binding signal
1,AGATCGACCAATGATACACACACAGCATATGAATCCTTTCCGGAGTCACCTAGTGCAG,41400 fluorescence intensity (a.u.)
2,TATATGAAATTATTATTTGATTTCTTGATCATATAATGTACGGAGTCACCTAGTGCAG,3440 fluorescence intensity (a.u.)
3,TATTTTGGAAAATGAGTCACAGGGTTATTGTAGCTTTGAACGGAGTCACCTAGTGCAG,9390 fluorescence intensity (a.u.)
4,CGTGCGACCCAGATCTCGCCACGTATGCGCGCGGATCGGCCGGAGTCACCTAGTGCAG,10800 fluorescence intensity (a.u.)
5,TTGTATTTTGGAAATATGACGCATTAGATGTTTTATATATCGGAGTCACCTAGTGCAG,3570 fluorescence intensity (a.u.)
6,GTGTGGTTTTGCTGATGTGGCGCTGACGTGGCGATATTGACGGAGTCACCTAGTGCAG,48500 fluorescence intensity (a.u.)
7,TGTCCATGGTTTGTTGCTGCTGCGGTGGCACCAGTGCTGCCGGAGTCACCTAGTGCAG,7940 fluorescence intensity (a.u.)
8,CATGTCGACATGTTCACAAGCGGTACCAAGAGTCAAGACACGGAGTCACCTAGTGCAG,45800 fluorescence intensity (a.u.)
9,GGGGTTAGTCGCCGGAGGTGTGGCGTGTCGACACGTACGCCGGAGTCACCTAGTGCAG,8720 fluorescence intensity (a.u.)
10,TCTCTCTCACTCTTCTCTTGCAGGCCTGCGTGGCATACTACGGAGTCACCTAGTGCAG,7430 fluorescence intensity (a.u.)
11,AGCGGACGCGCGGTATGGTCGATGGATGATGACACACGGTCGGAGTCACCTAGTGCAG,5210 fluorescence intensity (a.u.)
12,CTCGGCTGTTGCGCCTTCGTTTTGCACCGAGGCTGTGCTACGGAGTCACCTAGTGCAG,55500 fluorescence intensity (a.u.)
13,TCTACTGTGTGTGTGTGTGTGTGTGTTCACTACTGGATAGCGGAGTCACCTAGTGCAG,3160 fluorescence intensity (a.u.)
14,AGGAAAGGTTAATTACGTACGTACACGGGAAGGAGTAACCCGGAGTCACCTAGTGCAG,3340 fluorescence intensity (a.u.)
15,ACTACAAATAGATCGAACAGAAACAGAGCATCACGACGACCGGAGTCACCTAGTGCAG,40300 fluorescence intensity (a.u.)
16,CCAGCATCTGACACATCCTTTCCTAGCTGATCGACTCCATCGGAGTCACCTAGTGCAG,3420 fluorescence intensity (a.u.)
17,TTTCAGAGTTTGAAGTTGGAAATCAACCTTGTTGTTCTCTCGGAGTCACCTAGTGCAG,63100 fluorescence intensity (a.u.)
18,CTCCCTAGTCCACAAAACCTAGTGACGCGGCGAAACCCAACGGAGTCACCTAGTGCAG,5660 fluorescence intensity (a.u.)
19,ATAGTATAAAAGTAATGTGATGTGGCTTTATGAGAGAAAACGGAGTCACCTAGTGCAG,3780 fluorescence intensity (a.u.)
20,CATGGTAGAAAATTAGATTATGGTGCATTTGCTGCAAATGCGGAGTCACCTAGTGCAG,3860 fluorescence intensity (a.u.)
21,GTATCAAAACATATTCAATCATAGATTTAATGAAAACTAACGGAGTCACCTAGTGCAG,3360 fluorescence intensity (a.u.)
